Measurements: PubChem BioAssay AID372 (MTDP, 2006)
The whole screen tested about 100,000 compounds, of which about 770 (0.77%) were called active. Rule as the data show it: active = inhibition above about 50%; inactive = the rest. The list comes from a sample in which actives are over-represented; it also holds similar structures and randomly drawn compounds.

target: Gag-Pol polyprotein (Human immunodeficiency virus type 1 group M subtype B (isolate HXB2)) (UniProt P04585); test: RNase H inhibition, HIV 1 Gag Pol polyprotein, FRET biochemical assay, screening (AID 372); conditions: HIV-1 RT RNase H, FRET RNA/DNA substrate fluorescence; at 10 µM; active compounds read high

| Compound | inhibition |
| --- | --- |
| O=C(Cc1ccc(Cl)cc1)Nc1ccc2oc(-c3ccc(Cl)cc3)nc2c1 | 29% (inactive) |
| CC(C)(C)c1cc(CCC(=O)NCCO)cc(C(C)(C)C)c1O | 0% (inactive) |
| COc1ccc(-n2nc3cc(C)c(NC(=O)c4cc(Cl)ccc4Cl)cc3n2)cc1 | 35% (inactive) |
| COc1ccc2ccccc2c1/C=C1/C(=O)NC(=O)N(Cc2ccco2)C1=O | 50% (active) |
| COc1ccc(Br)cc1/C=C1\SC(N2CCCC2)=NC1=O | 19% (inactive) |
| Cc1ccc(S(=O)(=O)c2nc(Nc3ccccc3C)sc2Cl)cc1 | 59% (active) |
| O=C(/C=C/c1cccc2ccccc12)Nc1ccc(Nc2ccccc2)cc1 | 25% (inactive) |
| Cc1oc2c(O)c(O)ccc2c(=O)c1-c1ccccc1Cl | 52% (active) |
| COc1ccccc1N1CCN(C(=O)Cc2ccc(Cl)cc2)CC1 | 5% (inactive) |
| CCOc1ccc(C(=O)NC(=S)Nc2ccc3oc(-c4cccc(F)c4)nc3c2)cc1[N+](=O)[O-] | 58% (active) |
| COc1cccc(C=C2C(=O)c3ccccc3C2=O)c1 | 0% (inactive) |
| Cc1cc(/C=C2/SC(=S)NC2=O)c(C)n1-c1ccc(Cl)c(Cl)c1 | 53% (active) |
| Cc1cc(C)n(S(=O)(=O)c2ccc(Cl)c(Cl)c2Cl)n1 | 23% (inactive) |
| COc1ccc(/C=C2/C(=O)NC(=O)N(Cc3ccco3)C2=O)cc1C | 12% (inactive) |
| CCOc1ccccc1NC(=O)CN(c1ccc(C)c(Cl)c1)S(C)(=O)=O | 8% (inactive) |
| COc1ccc(-c2nc3cc(NC(=S)NC(=O)c4ccccc4C)ccc3o2)cc1Cl | 56% (active) |
| O=S(=O)(N=C1C(Cl)=C(Cl)C(=NS(=O)(=O)c2ccccc2)C(Cl)=C1Cl)c1ccccc1 | 31% (inactive) |
| COC(=O)c1ccc(NC(=O)c2ccc3c(c2)C(=O)N(c2cccc([N+](=O)[O-])c2)C3=O)cc1 | 10% (inactive) |
| Cc1ccc([N+](=O)[O-])cc1-c1ccc(/C=C(\C#N)C(=O)NCc2ccco2)o1 | 1% (inactive) |
| Cc1cc(C)n(C(=O)C(C)N2C(=O)c3ccccc3C2=O)n1 (stereo not drawn) | 43% (inactive) |

| Compound | inhibition |
| --- | --- |
| COc1cc(/C=C2\C(=O)N(c3ccc(S(N)(=O)=O)cc3)N=C2C)cc(Br)c1OCc1ccccc1 | 16% (inactive) |
| Cc1ccc(-c2cc(=O)c3cc(Cl)ccc3o2)cc1 | 5% (inactive) |
| Cc1ccc(N2NC(=O)/C(=C/c3ccc(O)c(O)c3)C2=O)cc1C | 52% (active) |
| Cc1ccc2nc(-c3cccc(NC(=O)c4ccc(C)c([N+](=O)[O-])c4)c3)oc2c1 | 6% (inactive) |
| COc1cccc(-c2nc3cc(NC(=O)/C=C\c4ccccc4)ccc3o2)c1 | 62% (active) |
| CCOC(=O)C1=C(C)N=c2s/c(=C\c3ccc([N+](=O)[O-])o3)c(=O)n2C1c1ccc(SC)cc1 (stereo not drawn) | 20% (inactive) |
| COc1cc(S(=O)(=O)Oc2ccc(OCc3ccccc3)cc2)ccc1Cl | 5% (inactive) |
| O=C(NC(=S)Nc1ccc(O)c(-c2nc3ccccc3s2)c1)c1ccc(F)cc1 | 46% (inactive) |
| O=C1NC(=O)N(Cc2ccco2)C(=O)/C1=C\c1ccc(-c2cccc(Cl)c2Cl)o1 | 46% (inactive) |
| O=C(COc1ccccc1Cl)Nc1ccc2nn(-c3ccccc3)nc2c1 | 53% (active) |
| NC1=NC(=O)/C(=C/c2ccc(OS(=O)(=O)c3cccc([N+](=O)[O-])c3)cc2)S1 | 25% (inactive) |
| COc1ccc(NC(=O)c2c(-c3c(Cl)cccc3Cl)noc2C)c([N+](=O)[O-])c1 | 1% (inactive) |
| CN1CCN(C2=NC(=O)/C(=C/c3ccc4c(c3)OCO4)S2)CC1 | 8% (inactive) |
| Cc1ccccc1N=Cc1c(O)n(Cc2ccccc2)c(=O)[nH]c1=O | 57% (active) |
| CC(C)=NNC(=O)C(=O)Nc1cccc(Cl)c1 | 10% (inactive) |
| CCc1cc2c(=O)n(N)c(CCC(=O)O)nc2s1 | 6% (inactive) |
| COc1cc(-c2nc3ccccn3c2/N=C/c2cccc([N+](=O)[O-])c2)ccc1O | 17% (inactive) |
| CN1C(=O)NC(=O)/C(=C/c2ccc(-c3ccc([N+](=O)[O-])cc3Cl)o2)C1=O | 55% (active) |
| COc1ccc(C(=O)NC(=S)Nc2nc(-c3ccccc3)cs2)cc1Cl | 16% (inactive) |
| Cc1ccc(NC(=O)C(=O)N/N=C/c2cccc(Cl)c2)cc1 | 1% (inactive) |

| Compound | inhibition |
| --- | --- |
| O=[N+]([O-])c1ccccc1S(=O)(=O)NCCSc1ccccc1 | 33% (inactive) |
| COc1cc(OC)cc(C(=O)Nc2cccc(-c3nc4ccccc4s3)c2)c1 | 5% (inactive) |
| CCCC(=O)N(c1ccc(N(C(=O)CCC)S(=O)(=O)c2ccccc2)cc1)S(=O)(=O)c1ccccc1 | 1% (inactive) |
| COc1ccc2ccccc2c1-c1cc(C(=O)N/N=C/c2ccc(C)cc2)[nH]n1 | 13% (inactive) |
| COC(=O)c1sc(NC(=O)C2CC3CCC2C3)c(C(N)=O)c1C (stereo not drawn) | 11% (inactive) |
| Cc1c(C(=O)Oc2ccc3c(c2)C(C)CC(C)(C)N3)cccc1[N+](=O)[O-] (stereo not drawn) | 21% (inactive) |
| COc1ccc2c(c1)N(C(=O)c1ccc(C(C)(C)C)cc1)C(C)(C)c1ssc(=S)c1-2 | 15% (inactive) |
| CC1CC(N(c2ccccc2)S(=O)(=O)c2ccc(Cl)cc2)c2ccccc2N1 (stereo not drawn) | 60% (active) |
| Cc1sc2nc(SCC(=O)NCCO)[nH]c(=O)c2c1C | 2% (inactive) |
| O=C(Nc1ccc(Cl)c(-c2nc3ccccc3o2)c1)c1ccc(Br)cc1 | 55% (active) |
| COc1ccc(/C=C2\SC(=S)N(C3CCCCC3)C2=O)cc1O | 5% (inactive) |
| COc1ccc(C(=O)c2ccc(Cl)cc2Cl)cc1 | 15% (inactive) |
| CCOC(=O)c1ccc2c(c1)C1C=CCC1C(c1ccc(Br)cc1)N2 (stereo not drawn) | 31% (inactive) |
| CC1=C(C(=O)OC2CCCCC2)C(c2ccccc2[N+](=O)[O-])C2=C(CCCC2=O)N1 (stereo not drawn) | 10% (inactive) |
| Cc1oc2ccc(OCc3ccc([N+](=O)[O-])cc3)cc2c1C(=O)OC(C)C | 13% (inactive) |
| O=C(COc1ccccc1Br)N/N=C/c1ccccc1 | 3% (inactive) |
| COc1ccc(CN2C(=O)NC(=O)/C(=C\C=C\c3ccccc3)C2=O)cc1 | 10% (inactive) |
| Cc1cc(NC(=O)CSc2nnc3c4ccccc4n(C)c3n2)no1 | 4% (inactive) |
